Experimental data: PubChem BioAssay AID504339 (National Center for Advancing Translational Sciences (NCATS), 2011)
Hit rate of the full screen: of about 390,000 compounds, about 17,000 (4.4%) were called active. Not shown: some 8% with an inconclusive outcome. Calls come from the whole dose curve; as a rule, active = well fitted inhibition curve with a large enough effect; inconclusive = small, poorly fitted or top-dose-only effect; inactive = no such curve, though single readings can be large or run the other way. The list comes from a sample in which actives are over-represented; it also holds similar structures and randomly drawn compounds.

Target: Lysine-specific demethylase 4A (Homo sapiens) (UniProt O75164)
Sequence (O75164 whole entry, looked up, the tested form may be a part): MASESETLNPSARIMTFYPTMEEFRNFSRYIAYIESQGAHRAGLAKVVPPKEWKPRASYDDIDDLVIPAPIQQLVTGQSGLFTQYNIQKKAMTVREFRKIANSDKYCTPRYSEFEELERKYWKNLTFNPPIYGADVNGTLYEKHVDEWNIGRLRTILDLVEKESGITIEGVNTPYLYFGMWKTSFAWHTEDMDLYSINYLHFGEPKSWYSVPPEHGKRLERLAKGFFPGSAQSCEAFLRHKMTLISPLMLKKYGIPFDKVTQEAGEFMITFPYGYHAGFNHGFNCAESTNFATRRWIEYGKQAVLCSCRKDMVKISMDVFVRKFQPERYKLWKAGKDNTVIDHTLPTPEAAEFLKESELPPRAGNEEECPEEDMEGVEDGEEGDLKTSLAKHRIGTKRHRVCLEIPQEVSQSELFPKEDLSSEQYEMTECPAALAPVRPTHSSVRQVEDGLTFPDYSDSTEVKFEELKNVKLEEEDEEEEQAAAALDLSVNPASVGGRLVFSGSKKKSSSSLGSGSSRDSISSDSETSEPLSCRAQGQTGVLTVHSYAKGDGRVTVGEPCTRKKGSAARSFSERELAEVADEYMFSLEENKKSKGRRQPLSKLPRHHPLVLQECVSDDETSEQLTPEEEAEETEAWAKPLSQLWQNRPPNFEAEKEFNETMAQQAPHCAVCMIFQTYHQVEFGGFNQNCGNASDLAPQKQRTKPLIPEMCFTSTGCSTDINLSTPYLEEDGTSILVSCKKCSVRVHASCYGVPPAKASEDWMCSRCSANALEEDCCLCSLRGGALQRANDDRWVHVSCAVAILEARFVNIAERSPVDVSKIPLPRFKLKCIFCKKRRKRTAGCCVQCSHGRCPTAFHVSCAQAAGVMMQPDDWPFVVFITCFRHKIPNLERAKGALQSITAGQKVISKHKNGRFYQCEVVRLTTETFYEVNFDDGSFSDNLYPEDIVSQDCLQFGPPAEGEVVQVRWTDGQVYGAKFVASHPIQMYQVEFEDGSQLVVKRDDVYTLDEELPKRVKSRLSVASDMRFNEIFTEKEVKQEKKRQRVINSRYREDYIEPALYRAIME
Assay: qHTS Assay for Inhibitors of JMJD2A-Tudor Domain; note: nearly all actives have a fitted effect of over 50% in size
Settings: AlphaScreen JMJD2A-Tudor / H3K4me3 peptide binding; series mostly up to 114 µM; activity change, negative = inhibition: at the top concentration
% is set by controls: 0 for no effect and ±100 for the full control effect; potency is the fitted concentration of half-maximal effect.

Activity change, negative = inhibition, inactive:
Cc1cc(C)cc(NC(=O)CCS(=O)(=O)c2cc3c4c(c2)CCN4C(=O)CC3)c1 4.55%
CCc1ccc(CNC(=O)c2ccc(CS(=O)c3ccc(Br)cc3)o2)cc1 (stereo unspecified) -2.68%
COc1cccc(N2CC(NC(=O)/C=C\c3ccccc3)CC2=O)c1 (stereo unspecified) -14.9%
O=C(CN1CCOCC1)Nc1cccc([N+](=O)[O-])c1 -4.93%
O=C(c1ccco1)N(Cc1nc2ccccc2c(=O)[nH]1)C1CCCC1 -5.22%
CC(Sc1nnnn1C)C(=O)NC(=O)NC1CCCCC1 (stereo unspecified) -15.8%
Cc1cc([N+](=O)[O-])ccc1NS(=O)(=O)c1ccccc1 -13.1%
COc1ccccc1N1CCN(C2C(=O)c3ccccc3N2C(C)=O)CC1 (stereo unspecified) -22.4%
CCOc1ccc(NC(=O)c2c(NC(=O)Cc3ccccc3)sc3c2CCC(C)C3)cc1 (stereo unspecified) -34%
COC(CCN(C)C)(c1ccccc1)c1ccccc1 -9.55%
CCc1ccc(NC(=O)CCS(=O)(=O)c2cc3c(cc2Cl)NC(=O)CO3)cc1 -16.8%
Cc1ccc(Cl)cc1NC(=O)CCS(=O)(=O)c1ccc(Br)s1 -32.1%
O=C(Nc1nc2c(s1)CCCC2)c1ccccc1F -14.9%
Cc1cc2c(s1)c1cnn(Cc3cc(F)c(Cl)cc3Cl)c(=O)c1n2C 6.85%
Cc1ccc(C)c(N2CCN(Cc3nnc(-c4ccccc4)o3)CC2)c1 -4.79%
CC(C)Oc1ccc(CCc2nnc(SCC(=O)O)n2-c2ccccc2)cc1 -11.2%
CCN(CC)CCn1c2c(c(SCC(=O)Nc3nc4ccccc4s3)nc1=O)CCCC2 -13.8%
Cc1ccc2[nH]c3c(=O)n(CC(=O)NC(C)C)ncc3c2c1 -6.8%
COc1ccc(C2Nc3ccccc3C(=O)N2Cc2ccc(Cl)cc2)cc1COc1ccc(NC(C)=O)cc1 (stereo unspecified) -10.9%
N#Cc1nc(Nc2cccc(Cl)c2)nc(NC2CCCC2)n1 -11.6%
COc1ccc(CC(=O)Nc2nc3n(n2)C(c2ccccc2)CC(=O)N3)cc1OC (stereo unspecified) -22.9%
CCOCCCNC(=O)c1c(NC(=O)Cc2coc3c(C)c(C)ccc23)sc2c1CCC2 -26.7%
CCC(=O)N1c2ccccc2CC1C(=O)N1CCN(c2ccccc2F)CC1 (stereo unspecified) 17.2%
COc1ccccc1N1CCN(C(CNC(=O)C(=O)NCc2ccc(C)cc2)c2cccnc2)CC1 (stereo unspecified) -1.64%
COc1ccc(NC(=O)c2sc3nc[nH]c(=O)c3c2C)cc1 -27.1%
NS(=O)(=O)c1ccc2nc(NC(=O)COc3ccccc3)sc2c1 -23.4%
Cc1ccc(CSc2nc3cccnc3n2Cc2ccc(C(=O)NC3CC3)cc2)cc1 -11.6%
CCC(=O)Nc1cccc(C(=O)OCc2cc(=O)n3nc(CC)sc3n2)c1 -3.97%
CCc1cc2c(cc3c(=O)n(CC(=O)N4CCN(c5cc(Cl)ccc5C)CC4)ncn32)s1 4.73%
COc1ccc(/C=N/N=C2/C(=O)Nc3ccccc32)cc1O -12.8% [at 11.4 µM]
O=C(c1ccc(C(F)(F)F)cc1)N1CCC(c2nc(-c3ccc(S(=O)(=O)N4CCCC4)cc3)no2)CC1 -23.6%
COc1ccc(C2=Nn3c(nnc3-c3ccccc3O)SC2)cc1 -17.9%
O=C(CSc1nnc(-c2ccncc2)n1-c1ccccc1)Nc1ccc(Cl)c(Cl)c1 -4.17%
CCOc1ccc(-n2c(SCC(=O)NCc3ccccc3)nc3n[nH]c(C)c3c2=N)cc1 -6.09%
COc1ccc(C(=O)Nc2nonc2-c2ccc(OC)c(OC)c2)cc1Cl -15.1%
COc1ccc(C(=O)Nc2ccc(-n3nncc3-c3ccccc3)cc2)cc1OC -34.3%
COc1cccc(CN2CCNC(=O)C2CC(=O)N(C)CCc2ccccn2)c1 (stereo unspecified) -9.06%
CCOc1ccc(-n2nc3ccc(NC(=O)c4ccc(OC)c(Cl)c4)cc3n2)cc1 -16.8%
COc1ccc(-c2nc(CN3CCC(C(=O)NCc4ccccc4)CC3)c(C)o2)cc1OC -5.72%
COc1ccc(-c2onc(C)c2C)cc1S(=O)(=O)NCc1cccs1 -8.44%
COc1ccccc1CNC(=O)CCn1c(=O)c2ccccc2n(CC(=O)Nc2ccc(Br)cc2F)c1=O -1.02%
O=C(CN1C(=O)c2cccc3cccc(c23)C1=O)N1CCCCC1 -7.05%
COc1ccc(Cl)cc1NC(=O)c1sc2nc3c(cc2c1N)CN(C)CC3 -8.42%
Cc1nn2c(=O)cc(COC(=O)CNC(=O)c3ccc(F)cc3)nc2s1 -14.3%
COc1cc(C(=O)NCCS(=O)(=O)N2CCN(c3ccccc3)CC2)cc(OC)c1OC -0.639%
O=C(c1ccc2c(c1)N(Cc1ccc(Cl)cc1)C(=O)c1ccccc1S2(=O)=O)N1CCCCC1 -14.8%
CN(C)c1ccc(C(CC(=O)O)C(=O)O)cc1 (stereo unspecified) -19.5%
COC(=O)c1ccccc1SC1CC(=O)N(c2cccc(C)c2)C1=O (stereo unspecified) -8.39%
Cc1ccc(NC(=O)c2ccc(CN3CC(=O)N4CCCCC4C3=O)cc2)c(Cl)c1 (stereo unspecified) -13.5%
Nc1nnnn1/N=C/c1cccs1 -10.4%
Cc1ccc(NC(=O)c2cccnc2C(=O)Nc2ccc(C)cc2)cc1 -17.7%
CCCc1cc(=O)n2[nH]c(NCc3ccc(CC)cc3)nc2n1 -20.5%
Cc1ccc(F)cc1S(=O)(=O)N1CCC(c2nc3ccccc3s2)CC1 8.18%
O=S(=O)(c1ccc2c(c1)OCCCO2)N1CCN(S(=O)(=O)c2c(F)cccc2F)CC1 -14.4%

Potency, active:
CC(=O)Nc1ccccc1NC(=O)c1cc(C)cc(C)c1 11.2 µM
O=C(Cn1cnc2c(OCc3ccccc3)ncnc21)NCc1nc2ccccc2[nH]1 56.2 µM
CCOc1ccc(C2c3[nH]c4ccccc4c3CCN2Cc2cccn2-c2ncccn2)cc1 (stereo unspecified) 44.7 µM
S=c1[nH]ccn1-c1ccc(Cl)cc1 10 µM
CCC(CO)Oc1cc(NCc2ccccc2)c2ncn(C3CCCC3)c2c1 (stereo unspecified) 56.2 µM
CSc1n[nH]c(=S)n1N 17.8 µM
O=C(Nc1nc(-c2ccncc2)cs1)C1COc2ccccc2O1 (stereo unspecified) 50.1 µM
CC(=O)NNc1cc(=O)c2c(=O)n(C)c(=O)n(C)c2[nH]1 10 µM
COc1ccc(Cc2nnc(NC(=O)Cc3cccs3)s2)cc1 28.2 µM
CCc1ccc(Nc2n[n+](-c3ccccc3)c(-c3cccc(Cl)c3Cl)s2)cc1 56.2 µM
Cc1cnc(NC(=O)c2ccccn2)s1 56.2 µM
COc1cccc(NC(=S)NC(=O)c2c(Cl)c(C)nn2C)c1 89.1 µM
